For 22 compounds, outcome and AC50 results are on record in PubChem BioAssay (EPA / NIEHS).

Structures are written as SMILES. Activity calls are given as the source filed them. How the source made its calls: active means hit-call score of the fitted dose curve at least 0.9, where 1 is the maximum; inactive means score below 0.9.

Sequence of Retinoic acid receptor alpha (Homo sapiens) (P10276 whole entry, looked up): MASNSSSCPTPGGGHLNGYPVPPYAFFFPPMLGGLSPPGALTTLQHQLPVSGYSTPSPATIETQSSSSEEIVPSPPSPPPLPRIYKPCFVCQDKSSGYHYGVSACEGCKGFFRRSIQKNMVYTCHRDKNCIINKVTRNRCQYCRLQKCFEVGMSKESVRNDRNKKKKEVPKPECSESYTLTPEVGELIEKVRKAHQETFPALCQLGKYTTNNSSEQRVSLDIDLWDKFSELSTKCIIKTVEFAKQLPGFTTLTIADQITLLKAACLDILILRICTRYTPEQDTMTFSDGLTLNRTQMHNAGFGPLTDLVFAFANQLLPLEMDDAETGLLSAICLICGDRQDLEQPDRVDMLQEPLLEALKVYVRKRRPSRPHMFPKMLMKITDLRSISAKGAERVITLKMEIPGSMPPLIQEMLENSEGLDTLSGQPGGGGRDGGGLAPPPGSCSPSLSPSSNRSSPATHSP

The target of the test is Retinoic acid receptor alpha (Homo sapiens) (UniProt P10276). Description: ATG_DR5_RAR_CIS: Attagene CIS-FACTORIAL HepG2 Assay for human Retinoic Acid Receptor Alpha (RARE), DR5 submotif (AID 2282934).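 On AC50: reporter responds to endogenous RAR alpha beta and gamma in HepG2 not RARA alone.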 Conditions: HepG2 Attagene cis-factorial RARE DR5 reporter, mRNA; actives raise or lower the signal. Summed up:
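HepG2 cells transiently transfected with multiplexed reporter units under cis (DR5 RARE) promoters, so endogenous transcription factor activity is measured. After 24 h compound exposure, reporter mRNA is quantified by RT-PCR with fluorescent labelling and capillary electrophoresis; bidirectional fitting versus DMSO.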
For the compound `CCC(Cc1c(I)cc(I)c(N)c1I)C(=O)O` (configuration not stated), the call was inactive. As to `C=C(C)CCCC`, the outcome was inactive. For the compound `OCC(F)(F)C(F)(F)C(F)(F)C(F)(F)C(F)(F)C(F)(F)CO`, the compound was called inactive. Same read-out and setting: to `C[C@]12CC[C@H]3C(=CCc4cc(O)ccc43)[C@@H]1CCC2=O` belongs “inactive”. For orientation: AC50 means the midpoint of the concentration-response curve, whichever way the signal moves. For `Oc1ccc(C2(c3ccc(O)c(C4CCCCC4)c3)CCCCC2)cc1C1CCCCC1`, the AC50 is 8.25 µM (active). For `O=C(O)CCC(F)(F)C(F)(F)C(F)(F)C(F)(F)C(F)(F)C(F)(F)C(F)(F)F`, the outcome was inactive. With `NCC(F)(F)C(F)(F)C(F)(F)C(F)(F)C(F)(F)C(F)(F)F`, the compound was classed as inactive. Same read-out and setting: to `CC(C)C(=O)OCc1ccccc1` belongs “inactive”; to `CO[Si](C)(CCC(F)(F)C(F)(F)C(F)(F)C(F)(F)C(F)(F)C(F)(F)F)OC`, “inactive”. As to `CCCCCCCCCc1ccc(OCCO)cc1`, the compound was called inactive. Still for that read-out and setting: to `FC(F)(F)C(F)(F)C(F)(F)C(F)(F)C(F)(F)C(F)(F)C(F)(F)CCI` belongs “inactive”. Turning to `C[Si](C)O[Si](C)C`, the result was inactive. As to `Cc1cnccn1`, the compound was called inactive. The same measure, in the same setting: to `NCC(F)(F)C(F)(F)C(F)(F)C(F)(F)C(F)(F)C(F)(F)C(F)(F)C(F)(F)F` belongs “inactive”. The same measure, in the same setting: to `OCC(F)(F)C(F)(F)C(F)(F)CO` belongs “inactive”. `CN(C)C(C)(C)CO`: the compound was called inactive. With `Nc1cc([N+](=O)[O-])cc(Cl)c1O`, the compound was classed as inactive. On the same count and under the same terms, to `CCCCCCCCCCCCC[N+](C)(C)Cc1ccccc1` belongs “inactive”. Consider `OCCCc1cccnc1`, for which the compound was classed as inactive. Same read-out and setting: to `O=C(Cl)C(F)(F)C(F)(F)C(F)(F)C(F)(F)C(F)(F)C(F)(F)C(F)(F)F` belongs “inactive”.

Take `Cc1cc(C)c(O)c(C(C)(C)C)c1`: the compound was called inactive. The same measure, in the same setting: to `CCC(=O)OC(C)c1ccccc1` (configuration not stated) belongs “inactive”.
